# PLAP activator: activators of human placental alkaline phosphatase | P05187 | purified PLAP enzyme, luminescent substrate read-out; active compounds read high | activation fold at 20 µM | actives 1.2% (n = 96,000) | AID 696; in the data active = activation fold above about 2
# CYP2C9 inh: human CYP2C9 inhibition; CYP2C9 Supersomes, luciferin-H conversion, luminescence; inhibition, % at 5 µM; P11712; actives 20% (n = 96,000); AID 777;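 active = blocking of liver enzyme CYP2C9 beyond about 50% at 5 µM, limit read from the data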
# Target sequence (P11712 whole entry, looked up): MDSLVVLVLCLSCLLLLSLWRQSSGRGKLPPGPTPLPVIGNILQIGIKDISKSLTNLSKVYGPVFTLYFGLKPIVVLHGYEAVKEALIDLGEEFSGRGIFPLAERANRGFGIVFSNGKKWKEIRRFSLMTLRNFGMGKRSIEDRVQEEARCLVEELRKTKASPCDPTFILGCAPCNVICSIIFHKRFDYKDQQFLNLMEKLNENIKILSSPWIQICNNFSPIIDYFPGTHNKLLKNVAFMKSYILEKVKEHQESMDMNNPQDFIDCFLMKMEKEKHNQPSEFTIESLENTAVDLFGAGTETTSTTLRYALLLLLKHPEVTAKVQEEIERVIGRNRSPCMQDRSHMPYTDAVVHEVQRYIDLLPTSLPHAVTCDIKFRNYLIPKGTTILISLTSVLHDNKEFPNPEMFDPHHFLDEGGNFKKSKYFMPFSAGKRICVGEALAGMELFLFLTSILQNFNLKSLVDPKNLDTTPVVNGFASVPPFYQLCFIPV
# CYP2C19 inhib: inhibitors of human CYP2C19 | P33261 | actives 21% (n = 96,000) | inhibition, % at 5 µM | CYP2C19 Supersomes, luciferin-H EGE luminescence, 30 min | AID 778;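 active = CYP2C19 inhibition above a set limit at 5 µM in the primary screen, cut at about 50% in these data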;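 also: plate controls were negative control wells for no effect and 2.5 mM tranylcypromine positive control for full effect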
# CYP2C19 act: cytochrome P450 2C19 (human) activation; activation factor at 5 µM; 96,000 tested, under 10 active; AID 1025; recombinant CYP2C19, luciferin-H EGE luminescence; active compounds read high; 0 = fully inhibited enzyme, 1 = untreated enzyme; P33261;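 active = activation factor of at least 2 at 5 µM in the primary screen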;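 also: 0 = wells with 2.5 mM tranylcypromine and 1 = vehicle-only wells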
# CYP2C9 act: CYP2C9 (human) activation | P11712 | recombinant CYP2C9, luciferin-H conversion, luminescence; active compounds read high; factor 1 = untreated enzyme, 0 = blocked | activation factor at 5 µM | actives 1.4% (n = 96,000) | AID 1024;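 active = activation factor of 2 or more for CYP2C9 at a 5 µM dose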;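 also: 0 = sulfaphenazole-blocked wells and 1 = vehicle-only wells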
# Starred values were filed as active, the others as inactive. A selection: hits, their analogues and other compounds. The true share with any hit is near 31%.
SMILES,PLAP activator,CYP2C9 inh,CYP2C19 inhib,CYP2C19 act,CYP2C9 act
O=C1/C(=C\c2ccccn2)SC(=S)N1Nc1ncc(C(F)(F)F)cc1Cl,1.1,42,65*,0.3,0.6
N#CCC(CNc1ncc(C(F)(F)F)cc1Cl)OC(=O)c1ccc(Cl)cc1 (stereo not given),1,-9,84*,0.2,1.1
O=C(c1noc2c1CCc1ccccc1-2)N1CCCc2ccccc21,0.9,-45,52*,0.5,1.5
CCOc1ccc(C2C=C(c3ccc(F)cc3)Nc3ncnn32)cc1 (stereo not given),1.4,59*,44,0.6,0.4
COC(=O)c1ccc(NC(=O)CN2C(=O)CNC2=O)cc1,0.9,13,-8,1.1,0.9
CCn1c(Cc2ccccc2)nnc1SCC(=O)Nc1ccc(N2CCOCC2)c(Cl)c1,1.3,58*,80*,0.2,0.4
COc1cc2c(cc1OC)CN(C(=O)Cc1ccc(OC)c(S(=O)(=O)N3CCOCC3)c1)CC2,1.3,6,-6,1.1,0.9
Cc1ccc(-n2[nH]c(C)c(/C=N/n3c(C)nc4ccccc4c3=O)c2=O)cc1,1.5,55*,30,0.7,0.4
O=C(c1ccc(C(=O)N2CCOCC2)nc1)N1CCOCC1,0.9,-25,-19,1.2,1.3
CCOC(=O)C1CSC(CC(=O)Nc2ccc(Cl)c(Cl)c2)C(=O)N1 (stereo not given),1.2,-37,18,0.8,1.4
COc1ccc(/C=C(/NC(=O)c2ccccc2)c2nc3ccccc3[nH]2)cc1OC,1.2,4,17,0.8,1
Nn1c(CSc2ccccn2)nc2ccccc2c1=O,0.7,2,33,0.7,1
CCCSc1nnc(NC(=O)c2nc(SC)ncc2Cl)s1,1,20,-17,1.2,0.8
CC1=C(C(=O)NC2CCCCC2C)C2(CCC(C)CC2)OC1=O (stereo not given),1,48,91*,0.1,0.5
O=C(NCCCc1ccccc1)c1cnc2n(c1=O)CCS2,1.2,27,83*,0.2,0.7
Cc1cc(C)nc(SCc2cccc(C(=O)O)c2)n1,0.9,-6,-4,1,1.1
O=[N+]([O-])c1cc2c(c(CSc3nnc(Nc4ccccc4)s3)c1)OCOC2,1.1,9,1,1,0.9
COc1ccccc1/C=N/NC1=NCCCCC1,1.1,2,6,0.9,1
COc1cccc(-c2nc3ccccc3c(=O)o2)c1,0.8,20,8,0.9,0.8
O=S(=O)(c1ccc2c(c1)OCCO2)N1CCC(c2nc3ccc(Cl)cc3[nH]2)CC1,1.5,-111,84*,0.2,2.1*
Oc1ccc(-c2onc(C(F)(F)F)c2-c2cscn2)c(O)c1,1.1,-130,76*,0.2,2.3*
CCOC(=O)c1cnn(-c2c(Cc3ccccc3)c(C)nc3c(-c4ccccc4)c(C)nn23)c1N,0.9,1,-26,1.3,1
CCOc1cnc(-c2ccc(OC)cc2)o1,1,11,10,0.9,0.9
COc1ccc(CN2CC(C(=O)N3CCOCC3)CC2=O)cc1 (stereo not given),0.9,1,13,0.9,1
O=c1c2ccccc2nnn1CSc1nnc(-c2ccco2)o1,1.1,39,35,0.6,0.6
SMILES,PLAP activator,CYP2C9 inh,CYP2C19 inhib,CYP2C19 act,CYP2C9 act
O=C(NCC1CCCO1)C1CCCCN1S(=O)(=O)c1ccc(F)cc1 (stereo not given),1.1,-6,2,1,1.1
Cc1cccc(NC(=O)NNC(=O)c2cc(-c3ccccc3Cl)nc3ccccc23)c1,1.7,62*,38,0.6,0.4
COc1ccccc1-c1nnc(SCc2nc3ccccc3[nH]2)n1C,1.7,12,80*,0.2,0.9
O=C(N/N=C\c1ccc(Cl)cc1)c1sccc1-n1cccc1,0.8,4,20,0.8,1
O=C(CN1c2cccc3cccc(c23)S1(=O)=O)N1CCOCC1,1.1,13,25,0.7,0.9
Cc1ccc(S(=O)(=O)CNC(=S)c2ccc3ccccc3c2)cc1,1.1,60*,60*,0.4,0.4
O=C(NCCCc1ccccc1)c1ccccc1O,1.1,90*,97*,0,0.1
CCCCNc1ncnc2c1cnn2-c1ccccc1,1.1,99*,89*,0.1,0
O=C1C2C3C=CC(C3)C2C(=O)N1c1ccc(Cc2ccncc2)cc1 (stereo not given),0.9,80*,71*,0.3,0.2
